Source: PubChem BioAssay
The list is not random: actives were taken first. Their share in the collection is about 7.6%.
Cy5 interf NS3h: Cy5 fluorescence interference, HCV helicase counter-screen; Cy5-dT15 DNA with NS3h; actives lie on both sides; signal over control mean, under 1 quenches; fluorescence interference ratio at 100 µM; actives 6% (n = 16,000);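 active means compound fluorescence over control fluorescence at most 0.8, a quencher, or at least a set upper limit, an enhancer; inactive means ratio between 0.8 and the set upper limit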
HCV NS3h FP: hepatitis C NS3 helicase inhibition, primary screen. NS3h Cy5-dT15 DNA binding, fluorescence polarization. actives 1.6% (n = 16,000). AID 687043. inhibition, % at 100 µM;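 active means inhibition above the average over every tested compound plus 3 SD, cut at about 40% in these data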
HCV NS3h conf: hepatitis C NS3 helicase inhibition, confirmation. NS3h binding to Cy5-dT15 DNA, fluorescence polarization. actives 20% (n = 240). shares compounds with HCV NS3h FP. inhibition, % at 100 µM;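 active means percent inhibition of 50% or more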
SSB FP counter: E. coli SSB-DNA binding inhibition, NS3h counter-screen; E. coli SSB binding Cy5-dT15, fluorescence polarization; shares compounds with HCV NS3h FP; actives 40% (n = 240); inhibition, % at 100 µM;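 active means inhibition of at least 50%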;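 further: displacers lower Cy5 polarization so higher inhibition means more SSB displaced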
Target sequence (P0AGE0 whole entry, looked up): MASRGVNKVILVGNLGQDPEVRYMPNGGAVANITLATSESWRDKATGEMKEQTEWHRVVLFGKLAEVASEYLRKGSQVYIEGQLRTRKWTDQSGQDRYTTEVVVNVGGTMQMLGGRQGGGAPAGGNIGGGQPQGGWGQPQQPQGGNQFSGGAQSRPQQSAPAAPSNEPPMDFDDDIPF
Cy5 SSB fluor CB: Cy5 fluorescence interference in NS3h counter-screen; shares compounds with HCV NS3h FP; Cy5-dT15/E. coli SSB fluorescence interference; actives lie on both sides; fluorescence interference ratio at 100 µM; actives 8% (n = 240);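 active means fluorescence interference ratio at or above 1.2, signal boosting, or at or below 0.8, signal quenching; inactive means ratio between 0.8 and 1.2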;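 further: ratio of compound well signal to mean negative control signal so 1 means no effect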
Cy5 interf conf: confirmation counter-screen for HCV NS3 helicase inhibitors: fluorescence interference. shares compounds with HCV NS3h FP. Cy5-dT15 DNA/NS3h fluorescence interference counterscreen. fluorescence interference ratio at 100 µM, hits read low. actives 44% (n = 240). AID 720489;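 active means fluorescence interference ratio at or below 0.8 quencher or at or above a set limitenhancer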;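 further: ratio of compound fluorescence to mean of negative controls so 1 means no interference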
The depositor's hits bear a star; . = no result shown.

SMILES | Cy5 interf NS3h | HCV NS3h FP | HCV NS3h conf | SSB FP counter | Cy5 SSB fluor CB | Cy5 interf conf
O=C(CN1C(=O)/C(=C/c2cccc(Br)c2)SC1=S)Nc1ccccn1 | 0.974 | 10.0 | . | . | . | .
O=C(CSc1nc2ccccc2[nH]1)Nc1ccc(F)c([N+](=O)[O-])c1 | 0.846 | 16.1 | . | . | . | .
COCCNC(=O)CN(c1ccc(C)cc1)S(=O)(=O)c1ccc(SC)cc1 | 0.923 | 4.2 | . | . | . | .
O=C(O)c1cccc2c1NC(c1cccc3ccccc13)C1CC=CC21 (stereo not given) | 0.951 | 49.8* | 18.2 | 49.0 | 1.02 | 0.856
O=C1NC(=O)N(c2ccccc2F)C(=O)/C1=C/c1ccc(OCc2cccc(C(=O)O)c2)cc1 | 1.06 | 32.6 | . | . | . | .
O=C1NC(=S)S/C1=C\c1ccc(Oc2ccc([N+](=O)[O-])cn2)cc1 | 1.04 | 39.1 | 25.6 | 4.1 | 0.977 | 0.724*
COc1ccc(C2(CNC(=O)c3ccc(OCC(C)C)cc3)CCCC2)cc1OC | 1.05 | 9.7 | . | . | . | .
O=C(NCC(c1ccccc1)c1ccccc1)Nc1cccc(Cl)c1 | 1.05 | 2.6 | . | . | . | .
CC(C)(C)C(=O)/C=C(/O)C(=O)NCc1ccccc1 | 0.853 | 6.3 | . | . | . | .
O=C1NC(=Nc2ccc(F)cc2)S/C1=C/c1ccccc1F | 1.68* | 111.5* | 4.4 | 12.6 | 0.981 | 0.995
CN1C=C(C(F)(F)F)C=C/C1=C(/C#N)c1nc2ccccc2s1 | 1.13 | 39.5 | 0.2 | 9.0 | 0.905 | 0.711*
Cc1cc(Cl)ccc1OCC(=O)Nc1ccc(F)c([N+](=O)[O-])c1 | 0.908 | 11.4 | . | . | . | .
CCC1=NN2C(=N)/C(=C/c3cn(Cc4ccc(F)cc4)c4ccccc34)C(=O)N=C2S1 | 1.06 | -4.1 | . | . | . | .
